Data as given in ChEMBL document CHEMBL3988442, “University of Dundee, Small-Polar-MMV Screening Library” (2021).
Out of some 48,000 compounds screened, about 13,000 (27%) showed an effect of 50% or more. Some of the results follow.

system: Wolbachia pipientis; assay: Anti-Wolbachia Cell-Based Screen; format: functional; parameters: scale not given: in the data most compounds retested in dose-response had high values; settings: 5 µM

| SMILES | Percent Effect |
| --- | --- |
| COCCS(=O)(=O)NC(C)c1ccc(-n2nc(C)cc2C)cc1 (stereo not given) | -14.21% |
| COCCN(C)C[C@@H]1CCC[C@@H]2CN(c3ncccn3)C[C@@H]21.O=C(O)C(F)(F)F | -1.943% |
| Cc1ccc(CN2CCCn3cnc(COCC4CC4)c3C2)o1.O=C(O)C(F)(F)F | 8.584% |
| COc1cc(CN2CCN(c3cccc(OC)c3)C(=O)C2)cc(OC)c1 | -15.09% |
| CN(C)C(=O)COC[C@]12COC[C@H]1CN(Cc1ccco1)C2.O=C(O)C(F)(F)F | 94.75% |
| Clc1cccc2c3c([nH]c12)CCN(Cc1cc2n(n1)CCNC2)C3 | -8.419% |
| O=C(CC1CCCN1S(=O)(=O)N1CCCCC1)c1cccs1 (stereo not given) | -4.447% |
| CCn1cnnc1CNC(=O)N1CCN(Cc2ccsc2)CC1 | 120.4% |
| CN1CCCC(N(C)C(=O)c2ccc(NC(=O)c3cc[nH]n3)cc2)C1 (stereo not given) | -7.369% |
| O=C(Nc1ccc(F)cc1F)Nc1c[nH]c(=O)[nH]c1=O | -7.625% |
| O=C(O)C(F)(F)F.O=C(c1ccccc1F)N1C[C@H]2CCC[C@@]2(COCc2ccncc2)C1 | -1.474% |
| NC(=O)COc1cccc(C(=O)Nc2cnc3n2CCCC3)c1 | 11.29% |
| CCn1ccnc1CN1CCN(CC(=O)NC(C)(C#N)C2CC2)CC1 (stereo not given) | -16.24% |
| CC(C)c1cc(-c2nn3c(C(C)C)nnc3s2)[nH]n1 | -17.87% |
| Cc1ccc2nc(C)cc(C(=O)N3C[C@H]4CCC[C@@]4(CO)C3)c2c1 | -30.24% |
| CCOC(C)c1nc(Cn2cc(-n3cccc3)cn2)cs1 (stereo not given) | -7.68% |
| COc1ccc2c(c1)C1(CCN(Cc3cccnc3)CC1)N(C)CC2.O=C(O)C(F)(F)F.O=C(O)C(F)(F)F.O=C(O)C(F)(F)F | 47.52% |
| Cc1ccsc1C(=O)N1CCC2(CC(C(=O)N(C)C(C)C)=NO2)C1 (stereo not given) | 115.3% |
| c1ccc(CCN2CCCC(c3noc(C4CC4)n3)C2)cc1 (stereo not given) | -7.15% |
| CCN(CC)[C@@H]1CN(Cc2cnn(C)c2)[C@@H]2COC[C@H]12 | 6.266% |
| Cc1cc(OCC(=O)NS(=O)(=O)c2c(C)noc2C)ccc1Cl | -5.411% |
| Cc1ccc(-c2cc(C(=O)N(C)Cc3noc4c3CCCC4)[nH]n2)s1 | 126% |
| COc1cccc(O)c1CN1CCCC(Nc2cccc(F)c2)C1 (stereo not given) | -13.27% |
| CCc1ccc2nc(C)cc(C(=O)NC[C@@H]3CCNC[C@H]3O)c2c1 | -0.4588% |
| CC(C(N)=O)n1nc(-c2cccs2)cc(N)c1=O (stereo not given) | 54.84% |

| SMILES | Percent Effect |
| --- | --- |
| C1CC(CN2C[C@@H]3C[C@@H](c4nnc(C5CC5)o4)O[C@@H]3C2)C1 | 108.7% |
| Cc1cc2[nH]c(CN3CCOC(Cc4ccccc4)C3)cc(=O)n2n1 (stereo not given) | -6.493% |
| CCc1nnsc1C(=O)N1CCCN(Cc2cnn(CC)c2)CC1 | -1.096% |
| COc1ccc(CCNC(C)c2ccc3[nH]c(=O)[nH]c3c2)cc1OC (stereo not given) | 106.6% |
| CC(=O)N1CCCC1c1csc(Nc2cnccn2)n1 (stereo not given) | -5.394% |
| O=S(=O)(NCC1(O)CCOCC1)c1ccccc1Br | 8.924% |
| O=C(CCc1c(F)cccc1F)N1CCCCC1Cn1cccn1 (stereo not given) | 126.8% |
| Cc1cccc(CN(Cc2ccccn2)Cc2ncc(C(C)(C)C)o2)c1 | -46.43% |
| Cc1ccc(CC(=O)NC(C)C(=O)N2CCS(=O)(=O)CC2)s1 (stereo not given) | 0.993% |
| CC(=O)N1CCC2(CC1)CN(C(=O)c1cccc3[nH]ccc13)C2 | 7.707% |
| CNC(=O)C1Cn2ccnc2C2(CCN(C(=O)c3ccoc3C)CC2)O1.O=C(O)C(F)(F)F (stereo not given) | 5.988% |
| Fc1ccccc1CN1CCC(c2noc(-c3ccccn3)n2)CC1 | 178% |
| CC(C)c1nc(O)c2nnn(C[C@H]3CCCN(Cc4ccsc4)C3)c2n1 | 131.3% |
| Cc1nnc(N2CCC(CCN(C)C)CC2)c(C#N)c1C | 18.81% |
| COCC(=O)N1CCC2(COCc3cnc(NCc4ccco4)nc32)C1 (stereo not given) | 94.68% |
| CN1CCC(N2C[C@H](O)C[C@H]2c2nc(Cc3ccccc3)no2)CC1 | -1.075% |
| CC1CCN(C(=O)C2CCCN(C(=O)Nc3ccccn3)C2)CC1 (stereo not given) | -1.039% |
| CC(C)(C)c1ncc(C(=O)NCCS(N)(=O)=O)s1 | -2.112% |
| CCCn1nc(C)c2c1NC(=O)CC2c1ccc(CN2CCCC2)s1 (stereo not given) | 1.67% |
| Cc1noc(C2CCN(C(=O)CN(C)c3ccc(Cl)cn3)CC2)n1 | -9.214% |
| CN1CCCC(C(=O)N2CCC(Oc3ccc(C#N)cn3)CC2)C1 (stereo not given) | 3.335% |
| O=C(NCC1(O)CCOC1)NCC1(c2ccccc2Cl)CCC1 (stereo not given) | 17.28% |
| O=C(NC[C@H]1OC[C@@H](NCc2ccc(F)cc2)[C@@H]1O)c1ccncc1 | -2.517% |
| CC1(C)CC(N(Cc2ccccc2)Cc2cccnc2)CC(C)(C)N1.O=C(O)CC(O)(CC(=O)O)C(=O)O | 31.11% |
| CCc1nnc(NC(=O)c2ccc(C3CCCN3CC(C)C)s2)s1 (stereo not given) | -1.663% |

| SMILES | Percent Effect |
| --- | --- |
| CCC1COCCN1C(=O)NCc1cccc(-c2cnn(C)c2)c1 (stereo not given) | -16.85% |
| COCc1cccc(NC(=O)N(C)Cc2ncc(C)c(OC)c2C)c1 | -2.673% |
| CCC(CC)c1cc(C(=O)N2CCN(C(C#N)C(C)C)CC2)on1 (stereo not given) | -14.62% |
| CN1CC(C(=O)NCc2cccnc2-n2cccn2)CC1=O (stereo not given) | 63.73% |
| O[C@H]1CC[C@@H](Cc2cc(-c3ccc(F)cc3)on2)O[C@@H]1CNCC1CC1 | 6.759% |
| COCCN1CCC(CNC(=O)C2(NC(C)=O)CCCCC2)CC1 | 17.17% |
| CCn1c(CNC(=O)c2ccc(N(C)C)nc2)nc2ccccc21 | 8.635% |
| COC(=O)CCc1c(C)nc2cc(O)nn2c1C | 10.93% |
| O=C(NC1CCC1)[C@@H]1CCO[C@@H]2CCN(C3CCCC3)C[C@@H]21.O=C(O)C(F)(F)F | -2.811% |
| Cc1cnn(CCCn2c(C)cc(C(F)(F)F)cc2=O)c1 | -18.2% |
| Cn1nc(C#N)c2c1CN(C(=O)c1nc[nH]n1)CCC2 | -49.74% |
| COc1ccc(-c2noc(Cn3cc(C)cn3)n2)c(OC)c1OC | -1.893% |
| CCSCCC(C)N(C)C(=O)c1cc(C)on1 (stereo not given) | -12.53% |
| COc1nn(C)c2c1CCCN(C(=O)c1c[nH]cn1)C2 | -44.84% |
| O=C(O)COc1ccc(Cl)cc1CN1CCC2(CCOCC2)CC1 | 5.352% |
| Cc1cnc(N2CC[C@@H]3O[C@H](COCc4ccccn4)CC[C@@H]32)nc1.O=C(O)C(F)(F)F.O=C(O)C(F)(F)F | -4.87% |
| CC(NC(=O)Cc1cccs1)(C(N)=O)c1cccc(Cl)c1 (stereo not given) | 80.31% |
| CC(C)c1ccc(C(N)c2cccs2)cc1 (stereo not given) | -4.854% |
| Cc1ccc(CNS(=O)(=O)CCCC#N)cc1F | 111.5% |
| C/C(=C\c1ccco1)CN(C)C(C)c1ccccn1 (stereo not given) | 4.306% |
| CCC(C)Oc1ccc(CNCCc2c[nH]cn2)cc1Cl (stereo not given) | 95.83% |
| Cc1ccc2cc(C(=O)N3CCCCC3c3nc[nH]n3)ccc2n1 (stereo not given) | -6.785% |
| O=C(NCCC1=CCCCC1)c1ccc(-n2cccc2)nc1 | 122.4% |
| COc1cccc(S(=O)(=O)CCNC2CCc3ncnn3C2)c1 (stereo not given) | 109.9% |
| Cc1ccccc1NC(=O)Nc1cc(N2CCCC2)ncn1 | -4.653% |

| SMILES | Percent Effect |
| --- | --- |
| O=C1CC2(CCN(C(=O)c3cccc(Cl)c3)CC2)CN1 | -6.217% |
| Cc1ccc(C(=O)NCCCC2(C3OCCO3)CCOCC2)cc1C | -3.842% |
| COCCOc1ccc(NC(=O)N2CCCC2c2cccs2)cn1 (stereo not given) | -5.356% |
| Cc1cc(C(=O)NCC(C)N2CCc3ccccc32)on1 (stereo not given) | 128.5% |
| CCc1cc(=O)[nH]c(-c2ccc(NCCc3ccc(O)cc3)nc2)n1 | -8.547% |
| Cc1noc(C)c1C(C)NC(=O)N1CCCN(C(=O)c2ccsc2)CC1 (stereo not given) | 6.672% |
| CS(=O)(=O)N1Cc2ccnn2CC(C(=O)NCc2cccnc2)C1.O=C(O)C(F)(F)F.O=C(O)C(F)(F)F (stereo not given) | 101.4% |
| CNc1cncc(C2CCCN2Cc2cccc(C)n2)n1 (stereo not given) | 107% |
| CNS(=O)(=O)c1cccc(C(C)NCc2ccc(C)c(C)c2)c1 (stereo not given) | -2.241% |
| CNC(=O)c1ccc(C(=O)N2CCCC(n3cc(C)cn3)C2)cn1 (stereo not given) | -2.2% |
| O=C(CCc1ccsc1)N1CCC(N2CCNC2=O)CC1 | 88.84% |
| Cc1csc2ncc(-c3ccnc(N4CCCC4)n3)c(=O)n12 | 95.07% |
| CCC(C)C(=O)NCc1cccc(OCCN(C)C2CCOCC2)c1 (stereo not given) | 6.512% |
| CC(O)CN1CCN(C(=O)c2ccc(Cn3cccn3)cc2)CC1 (stereo not given) | 3.707% |
| Cc1ncc(-c2ccnc(NCCO)n2)c(C2CCCCC2)n1 | 70.45% |
| COC(=O)c1ccc(S(=O)(=O)N2CCC(Oc3cccnn3)CC2)cc1 | -19.83% |
| O=C1CCC(C(=O)NCCOc2ccccc2-c2ccccc2)CN1 (stereo not given) | 30.95% |
| CN(C)CCN(Cc1ccccn1)C(=O)Nc1cccc(F)c1 | 19.37% |
| CC(CCc1cccc(F)c1)NC(=O)NCc1ncnn1C (stereo not given) | -8.39% |
| O=c1[nH]c(-c2ccc(F)c(F)c2)nc2c1CCNC2 | -21.65% |
| Oc1ccc(-c2c(-c3ccccc3)ncn2C2CCNC2)cc1 (stereo not given) | 5.17% |
| Cn1ccc2c(-c3cc(N4CCOCC4)ncn3)ccnc21 | 96.13% |
| Cc1csc([C@@H]2C[C@@H]3CCN(C(=O)c4cc(C)on4)C[C@H]3O2)n1 | 1.11% |
| N#Cc1cccc(S(=O)(=O)N2CCCCC2CCN2CCCC2)c1 (stereo not given) | 93.73% |
| O=C(CCCn1cncn1)N1CCC2(CCCN(C3CCCC3)C2=O)C1 (stereo not given) | -21.81% |
